From ChEMBL document CHEMBL3988442, “University of Dundee, Small-Polar-MMV Screening Library” (2021)
The whole screen tested about 48,000 compounds, of which about 13,000 (27%) showed an effect of 50% or more. The list shows a part of the results.

Test system: Wolbachia pipientis
Assay: Anti-Wolbachia Cell-Based Screen
Format: functional
Set-up: scale not given: in the data most compounds retested in dose-response had high values
Conditions: 5 µM

Row | SMILES | Percent Effect [%]
1 | CN(C)C(=O)N1CCN(C(=O)c2ccccc2)CC2(CNC(=O)C2)C1 (centres undefined) | 9.343
2 | Cc1ccc2nc(C3CCN(CCO)CC3)nn2c1 | -22.16
3 | O=c1cc2c(nn1CN1CCOCC1)CCC2 | 1.556
4 | CCOc1ccc2nc(NC(=O)c3c(C(=O)O)cnn3C)sc2c1 | -2.899
5 | COCCNc1ccc(CC2CCCN(Cc3c[nH]cn3)C2)nn1 (centres undefined) | 98.89
6 | Cc1nnc(-c2ccc(C(=O)Nc3ccnc(N(C)C)n3)cc2)o1 | -7.444
7 | COc1cccc2[nH]cc(CCNC(=O)N3CCC[C@H]3CO)c12 | 0.855
8 | CNC(=O)C(CCSC)NC(=O)c1ccc2ccccc2n1 (centres undefined) | 4.672
9 | CC(C)N1CCC(Nc2ccn(Cc3ccccn3)n2)C1=O (centres undefined) | 7.705
10 | COCc1nc2cc(NCc3nc(C)cs3)ccc2o1 | 14.28
11 | CCN(C(c1ccc(OC)cc1)c1cccnc1)S(C)(=O)=O (centres undefined) | 3.822
12 | NS(=O)(=O)CCNC(=O)c1cc2cccc(F)c2o1 | -1.054
13 | Cc1ccc(C(C)NC(=O)Nc2ccccc2CN2CCOCC2)o1 (centres undefined) | 2.687
14 | CCn1ncc2c1CCCC2NCc1ccc(C)s1 (centres undefined) | -6.275
15 | O=C1CNc2ncnc(Nc3cnn(Cc4cccc(F)c4)c3)c2N1 | 115.2
16 | Cn1cccc1C(=O)N1CC[C@H]2[C@H]1CCN2CC1CC1.O=C(O)C(F)(F)F | 2.648
17 | Cc1ncsc1CCN(C)C(=O)CN1CCOC1=O | 2.507
18 | CC(C)N(C)Cc1cn2c(n1)CN(Cc1ccsc1)CC2.O=C(O)C(F)(F)F.O=C(O)C(F)(F)F | 6.195
19 | Cc1nc([C@H]2C[C@@H]3CCN(Cc4scnc4C)C[C@H]3O2)no1.O=C(O)C(F)(F)F | -18.74
20 | CN1CCC(Cc2cncc(-c3ccccc3C(=O)O)n2)C1 (centres undefined) | 111.7
21 | c1cc(C2CN(C3CCCCC3)C2)n[nH]1 | 79.34
22 | O=C(CCOc1cccc(F)c1)N1CCCC(n2cccn2)C1 (centres undefined) | 114
23 | Cn1cccc(NC(=O)NCCOCc2ccccc2)c1=O | -14.44
24 | CN(C)C[C@H]1OC[C@@H]2CCN(C(=O)c3cccn3C)C[C@@H]21.O=C(O)C(F)(F)F | -2.348
25 | OC(CNCCn1cccn1)c1ccc2c(c1)OCCO2 (centres undefined) | 4.861
26 | CCNC(=O)CCS(=O)(=O)Cc1ccn(-c2cccc(F)c2)n1 | -7.781
27 | COC(=O)c1ccc(Cn2cccc(C(F)(F)F)c2=O)c(OC)c1 | 9.312

Row | SMILES | Percent Effect [%]
28 | O=C(NCCNc1ccc(C(F)(F)F)cn1)c1cncc(Br)c1 | 0.7864
29 | CCC(=O)NCC(=O)Nc1c(C)cnn1Cc1cc(F)ccc1F | -6.238
30 | O=C(Cc1cccnc1)NC1COc2ccccc2C1=O (centres undefined) | -10.11
31 | N#Cc1ccc(N2CCC3(CCC(=O)N3Cc3ccncc3)CC2)nc1.O=C(O)C(F)(F)F.O=C(O)C(F)(F)F | 101
32 | O=C(NCC1CCS(=O)(=O)C1)c1ccco1 (centres undefined) | 88.86
33 | CCO[C@@H]1CN(S(=O)(=O)c2cn(C)cn2)[C@@H]2CCCO[C@@H]21.O=C(O)C(F)(F)F | -6.587
34 | CCOCC(=O)Nc1ccc(-n2ccc(C(N)=O)n2)cc1 | 5.23
35 | COc1ccc2c(c1)CN(CC1CC1)C(=O)CCN2CC(C)(C)O | 98.75
36 | CS(=O)(=O)NCc1cn2c(n1)CN(Cc1cccnc1)CC2.O=C(O)C(F)(F)F.O=C(O)C(F)(F)F | 116.6
37 | Cn1c(Cn2ccnc2)nnc1C1CCN(Cc2cccnc2N)CC1 | -5.827
38 | CC(C)CNC1(Cc2cc(-c3ccccc3)on2)COC1 | -15.39
39 | O=C(O)C(F)(F)F.O=C1NC(c2ccccc2)=N[C@@]12CC[C@@H]1CN(Cc3ccccc3)C[C@@H]12 | 4.255
40 | CC(C)[C@H]1COC(=O)N1CC(=O)N1CCCN(C(=O)c2ccoc2)CC1 | -24.24
41 | COc1ccccc1C1CNCCN1C(=O)c1ccc(F)cc1 (centres undefined) | 170.1
42 | Cc1nc(C2CCN(S(=O)(=O)c3ccc(Cl)cc3)CC2)n[nH]1 | 2.775
43 | CC(NC(=O)NC1CCN(Cc2ccncc2)CC1)c1ccccc1F (centres undefined) | -8.351
44 | Cc1cnn(CC2CN(Cc3nc(C4CC4)no3)CCO2)c1 (centres undefined) | 115.6
45 | CC[C@@]1(O)CCN(C(=O)CCSCc2ccc(F)cc2)C[C@H]1O | 8.229
46 | Cc1nc(C2CCN(S(=O)(=O)c3ccc4c(c3)CCO4)CC2)n[nH]1 | 0.09354
47 | Cc1cc(C)n(-c2nc(C(=O)NCCS(=O)(=O)N3CCCCC3)cs2)n1 | 95.89
48 | CC(C)Cc1noc(CN2CCCN(C(=O)c3ccccc3Cl)CC2)n1 | -15.62
49 | CCNC(=O)CC1CC2(CCN(C(C)=O)CC2)c2cc(F)ccc21 (centres undefined) | -4.484
50 | Cc1c(C(=O)NC(C)CC(=O)c2cccs2)cnn1C (centres undefined) | 85.26
51 | O=C(c1cc2c([nH]c1=O)CCC2)N1CCCCC1c1cccc(F)c1 (centres undefined) | -12.81
52 | CCC(C)N(C)CCNC(=O)NCc1cccc(-n2cncn2)c1 (centres undefined) | 23.44
53 | Cc1cc(C(F)(F)F)cc(N2CCN(Cc3ccccc3)CC(O)C2)n1 (centres undefined) | -8.979
54 | c1cc(CN2CCc3c(CN4CCCC4)n[nH]c3C2)ccn1 | -1.373
